Holding throughout (assay): yeast three-hybrid, YBZ-1, SC-Leu-His + 0.5 mM 3-AT, 4 days
What all share (conditions): tags: N-Gal4 AD-HA kept; label: inside an RPR1-promoter hybrid RNA with tandem MS2 sites; ssRNA

Assay [1] has as its target PUM1 PUF domain R3-IYR (Homo sapiens, UniProt Q14671 828-1176, C935I;R936Y;Q939R). The method, boiled down:
(§1)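 Each repeat of the Pumilio-1 PUF domain was randomized at its three base-contacting residues, and these libraries were co-expressed from a centromeric plasmid with matching RNA elements in strain YBZ-1. After four days on SC-Leu (input) or SC-Leu-His + 0.5 mM 3-AT (selection), the repeat regions were PCR-amplified and Illumina-sequenced. The interaction score compares variant frequency between input and selection as a log change, computed in log2 with a pseudocount of 1 for absent variants.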

Assay [2] addresses PUM1 PUF domain R3-CRL (Homo sapiens, UniProt Q14671 828-1176, Q939L). The method, boiled down:
as §1

Assay [3] deals with PUM1 PUF domain R3-IRG (Homo sapiens, UniProt Q14671 828-1176, C935I;Q939G). Summed up:
as §1

Assay [4] concerns the target PUM1 PUF domain R5-QMW (Homo sapiens, UniProt Q14671 828-1176, C1007Q;R1008M;Q1011W). The method, boiled down:
as §1

Assay [5] addresses PUM1 PUF domain R8-PWT (Homo sapiens, UniProt Q14671 828-1176, N1122P;Y1123W;Q1126T). The method, boiled down:
as §1

In assay [6] the target is PUM1 PUF domain R1-GKK (Homo sapiens, UniProt Q14671 828-1176, S863G;R864K;Q867K). Summed up:
as §1

Assay [7] deals with T1, PUM1 PUF domain R6-MYV (Homo sapiens, UniProt Q14671 828-1176, N1043M;Q1047V).
T1 sequence: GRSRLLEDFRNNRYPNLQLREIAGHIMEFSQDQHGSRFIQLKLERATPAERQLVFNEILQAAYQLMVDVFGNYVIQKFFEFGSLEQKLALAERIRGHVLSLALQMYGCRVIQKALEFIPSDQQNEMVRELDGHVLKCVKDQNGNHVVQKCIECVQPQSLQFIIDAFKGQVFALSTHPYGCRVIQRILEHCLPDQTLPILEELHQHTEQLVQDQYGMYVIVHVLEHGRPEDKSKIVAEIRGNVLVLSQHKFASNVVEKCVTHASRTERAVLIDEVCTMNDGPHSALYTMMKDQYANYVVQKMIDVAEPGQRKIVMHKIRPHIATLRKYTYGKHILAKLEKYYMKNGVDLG
The method, boiled down:
as §1

Assay [8] deals with PUM1 PUF domain R3-LFI (Homo sapiens, UniProt Q14671 828-1176, C935L;R936F;Q939I). The method, boiled down: as §1
The target of assay [9] is T2, PUM1 PUF domain R6-YWR (Homo sapiens, UniProt Q14671 828-1176, N1043Y;Y1044W;Q1047R).
T2 sequence: T1 sequence with M216Y, Y217W, V220R
Summed up: as §1

For assay [10], the target named is PUM1 PUF domain R1-RQS (Homo sapiens, UniProt Q14671 828-1176, S863R;R864Q;Q867S). The method, boiled down:
as §1

Numbering of substitutions follows the chain as printed.

Sequence of PUM1 PUF domain R5-QMW (Q14671 828-1176 C1007Q/R1008M/Q1011W): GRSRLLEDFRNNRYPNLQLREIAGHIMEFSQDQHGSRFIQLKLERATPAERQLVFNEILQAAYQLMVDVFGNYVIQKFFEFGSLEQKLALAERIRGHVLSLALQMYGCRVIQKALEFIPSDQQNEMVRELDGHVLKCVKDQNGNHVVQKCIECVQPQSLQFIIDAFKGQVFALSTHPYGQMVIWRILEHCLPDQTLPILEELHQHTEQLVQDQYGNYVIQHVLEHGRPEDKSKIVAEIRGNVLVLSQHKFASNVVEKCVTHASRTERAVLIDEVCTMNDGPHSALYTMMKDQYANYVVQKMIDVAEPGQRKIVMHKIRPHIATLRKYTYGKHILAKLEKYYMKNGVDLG
Sequence of PUM1 PUF domain R1-RQS (Q14671 828-1176 S863R/R864Q/Q867S): as the sequence (Q14671 828-1176 C1007Q/R1008M/Q1011W) above, with S36R, R37Q, Q40S, Q180C, M181R, W184Q counted along it

For the sequence “GGCUAGAACUAGUGGAUCCCCCGGCGCCCGGCGGCUCGAGCCCGGGUAAGUGUAAGUAGUCUGCAUGCCGCCGGGCGCCAUGCCUGCAGGUCGACUCUAGAAAACAUG”, the binding signal in assay [1] was 5.62 log2 enrichment (interaction score); in assay [2], 0.83 log2 enrichment (interaction score); in assay [3], 3.97 log2 enrichment (interaction score).
Consider “GGCUAGAACUAGUGGAUCCCCCGGCGCCCGGCGGCUCGAGCCCGGGUAAGUGUGAAUAGUCUGCAUGCCGCCGGGCGCCAUGCCUGCAGGUCGACUCUAGAAAACAUG”, for which, in assay [4], the binding signal was 2.85 log2 enrichment (interaction score).
For “GGCUAGAACUAGUGGAUCCCCCGGCGCCCGGCGGCUCGAGCCCGGGUAAGCGUAAAUAGUCUGCAUGCCGCCGGGCGCCAUGCCUGCAGGUCGACUCUAGAAAACAUG”, in assay [5], the binding signal was 3.16 log2 enrichment (interaction score).
As for “GGCUAGAACUAGUGGAUCCCCCGGCGCCCGGCGGCUCGAGCCCGGGUAAGUGUUAAUAGUCUGCAUGCCGCCGGGCGCCAUGCCUGCAGGUCGACUCUAGAAAACAUG”, the binding signal in assay [4] is 0.66 log2 enrichment (interaction score).
Regarding “GGCUAGAACUAGUGGAUCCCCCGGCGCCCGGCGGCUCGAGCCCGGGUAAGUGUAAAUGGUCUGCAUGCCGCCGGGCGCCAUGCCUGCAGGUCGACUCUAGAAAACAUG”, the binding signal in assay [6] is 3.39 log2 enrichment (interaction score).
Turning to “GGCUAGAACUAGUGGAUCCCCCGGCGCCCGGCGGCUCGAGCCCGGGUAAGUGUAAUUAGUCUGCAUGCCGCCGGGCGCCAUGCCUGCAGGUCGACUCUAGAAAACAUG”, the values for the binding signal in [2] and in assay [3] were 1.88 log2 enrichment (interaction score) and 0.44 log2 enrichment (interaction score), respectively.
Regarding “GGCUAGAACUAGUGGAUCCCCCGGCGCCCGGCGGCUCGAGCCCGGGUAAGUGUAAAUAGUCUGCAUGCCGCCGGGCGCCAUGCCUGCAGGUCGACUCUAGAAAACAUG”, the binding signal in [7] is 2.31 log2 enrichment (interaction score); in assay [1], 4.02 log2 enrichment (interaction score); in assay [5], 1.25 log2 enrichment (interaction score); in assay [2], 2.25 log2 enrichment (interaction score); in assay [8], 3.78 log2 enrichment (interaction score); in assay [9] it was 5.79 log2 enrichment (interaction score).
Regarding “GGCUAGAACUAGUGGAUCCCCCGGCGCCCGGCGGCUCGAGCCCGGGUAAGUGUAAAUUGUCUGCAUGCCGCCGGGCGCCAUGCCUGCAGGUCGACUCUAGAAAACAUG”, the values for the binding signal in assay [10] and in assay [6] were 3.04 log2 enrichment (interaction score) and 5.09 log2 enrichment (interaction score), respectively.
Turning to “GGCUAGAACUAGUGGAUCCCCCGGCGCCCGGCGGCUCGAGCCCGGGUAAGUGAAAAUAGUCUGCAUGCCGCCGGGCGCCAUGCCUGCAGGUCGACUCUAGAAAACAUG”, in assay [9], the binding signal is 6.63 log2 enrichment (interaction score).

Values taken from PMC8384837, “Expanding the binding specificity for RNA recognition by a PUF domain”.
